From PubChem BioAssay (Tox21)
Results filed as inconclusive are left out. Values without a mark were called inactive. Calls come from the whole dose curve; as a rule, active = well fitted cell-killing curve with a large enough effect in the repeat runs; inconclusive = weak or mixed curves, or effect the other way; inactive = flat fitted curve, though single readings scatter.

experiment: qHTS RealTime-Glo MT Cell Viability Assay in HEK293 cells - 8 hour (AID 1224887); conditions: RealTime-Glo luminescence; series mostly up to 76.8 µM; activity change, negative = cytotoxicity: at the top concentration; note: top concentration of the series differs between compounds; nearly all actives have a fitted effect of over 50% in size
Source text: U.S. Tox21 Program National Center for Advancing Translational Sciences [NCATS] NIH Chemical Genomics Center [NCGC] U.S. Environmental Protection Agency [EPA] National Institutes of Environmental Health Sciences [NIEHS] National Toxicology Program [NTP] U.S. Food and Drug Administration [FDA] Tox21 Assay Overview: Measure of cell viability is critical in the cell-base assay. Analysis of cell viability is necessary for the characterization of cell responses to cytotoxic drugs and environmental stress. A RealTime-Glo MT Cell Viability Assay to monitor cell viability in real time of continues cell culture during 40 hours of compound treatment was used to screen Tox21 10K library compounds in Hek293 cells. The RealTime-Glo MT Cell Viability Assay is a nonlytic, homogeneous, bioluminescent method to measure cell viability in real time using a simple, plate-based method. The assay involves adding NanoLuc luciferase and a cell-permeant prosubstrate to cells in culture. Viable cells reduce the proprietary prosubstrate to generate a substrate for NanoLuc luciferase. This substrate diffuses from cells into the surrounding culture medium, where it is rapidly used by the NanoLuc Enzyme to produce a luminescent signal. The signal correlates with the number of viable cells, making the assay well suited for cytotoxicity studies.
Tox21 Assay Protocol Summary: The mixture of Hek293 cell suspension and reagents were dispensed at 600cells/6 ul/well in 1536-well tissue culture treated black solid bottom plates using a Multidrop dispenser. After the assay plates were incubated at a 37 C/5% CO2 incubator for 5 hours, 23 nL of compounds dissolved in DMSO, positive and negative controls was transferred to the assay plate by a pintool work station. The plates were incubated at 37 C for 40 hours. The luminescence intensity were measured at 0h, 8h, 16h, 24h, 32h and 40h time points using ViewLux plate reader during compound treatment.
% is set by controls: 0 for no effect and ±100 for the full control effect.

| SMILES | activity change, negative = cytotoxicity |
| --- | --- |
| CC1OCCC1=O (stereo not given) | 1.66% |
| CO[Si](CCCn1c(=O)n(CCC[Si](OC)(OC)OC)c(=O)n(CCC[Si](OC)(OC)OC)c1=O)(OC)OC | 0.826% [at 35.3 µM] |
| [O-][n+]1cccc(/C(Cl)=N/OC[C@@H](O)CN2CCCCC2)c1 | 0.378% [at 35.3 µM] |
| CCn1cc(C(=O)O)c(=O)c2cnc(N3CCCC3)nc21 | 10.5% [at 6.97 µM] |
| CC(=O)O[C@H]1C[C@@H]2CC[C@@]1(C)C2(C)C | 2.2% |
| CCCCOC(=O)[C@H](C)O | 4.44% |
| COc1cc(/C=C/C(N)=O)cc(OC)c1OC | -0.552% [at 35.3 µM] |
| CN(C)CCN(C)CCO | 3.61% |
| c1ccc(B(c2ccccc2)c2ccccc2)cc1 | -25.3% |
| CCOCCOCC | 1.42% |
| C/C=C(\C)C(C)=O | -2.02% |
| O=C(Cl)c1ccccc1[N+](=O)[O-] | 7.12% |
| CCc1occc(=O)c1O | 0.677% |
| CC(=O)C(C)O (stereo not given) | 16.9% |
| O=C1CCCCO1 | 8.13% |
| c1ccc2cnccc2c1 | 2.4% |
| Cc1ccnc(N)c1 | -1.3% |
| CC(=O)OC1CCCCC1C(C)(C)C (stereo not given) | -2.68% |
| CC(=O)c1cc(C)oc1C | 0.526% |
| N[C@@H](CSCCCO)C(=O)O | -0.319% [at 15.8 µM] |

| SMILES | activity change, negative = cytotoxicity |
| --- | --- |
| N#Cc1cscn1 | -2.29% |
| CN(C)CCCCl | -0.675% |
| C=C(C)[C@@H]1CC=C(C)C(=O)C1 | -3.55% |
| CC(=O)CCC1=C(C)CCCC1(C)C | -6.05% |
| CC(Oc1cc(Cl)ccc1Cl)C(=O)O (stereo not given) | 3.98% |
| CC1(C)CC(OC(=O)CCCCCCCCC(=O)OC2CC(C)(C)NC(C)(C)C2)CC(C)(C)N1 | 1.91% [at 15.8 µM] |
| Cc1ccc(C(C)NC(=O)[C@@H](NC(=O)OC(C)C)C(C)C)cc1 (stereo not given in full) | -8.43% |
| CC1=C(O)C(=O)C(C)O1 (stereo not given) | -0.0678% |
| Cc1c(NC(=O)c2cccnc2)c(=O)n(-c2ccccc2)n1C | 3.69% [at 35.3 µM] |
| CSc1cnccn1 | 6.64% |
| C=CC/C=C/C | 2.45% |
| COC(=O)CCCCC(CCSS/C(CCO)=C(\C)N(C=O)Cc1cnc(C)nc1N)SC(C)=O (stereo not given) | 0.119% [at 35.3 µM] |
| O/N=C/C=N/O | 9.56% |
| CC(=O)OCC(=O)Nc1cc(C#N)cc(NC(=O)COC(C)=O)c1Cl | 0.614% [at 35.3 µM] |
| c1ccc(-c2nn[nH]n2)cc1 | 3.58% |
| CCC(C)C(C)=O (stereo not given) | -0.37% |
| CC(=O)C1C(=O)C=C(C)OC1=O (stereo not given) | 4.07% |
| COCCc1ccccn1 | 1.29% [at 35.3 µM] |
| COc1ccc(CCO)cc1 | 10.7% |
| O=C(O)CSCC(=O)NC1CCSC1=O (stereo not given) | 1.01% [at 35.3 µM] |
